PubChem BioAssay (NCI)
About 79,000 compounds went through this panel and 15% of them were active in at least one assay; those are over-represented in the sample as a whole. Calls of active or inactive are those of the source. No stated cut-off is given here; in the data, active means growth inhibition above about 70%; inactive means the rest.

Assays:
[1] = NCI Yeast Anticancer Drug Screen. Data for the rad52 strain (AID 147);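 further: 0% = growth of vehicle-treated control cultures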; conditions: S. cerevisiae rad52 mutant growth inhibition, stronger effect = higher value
Method in brief: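 DNA repair-defective yeast; compound exposure; growth scored against vehicle controls.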

[2] = NCI Yeast Anticancer Drug Screen. Data for the wt1 strain (AID 149);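 further: 0% = growth of vehicle-treated wt1 cultures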; conditions: S. cerevisiae wt1 strain (SPY 50644) growth inhibition, stronger effect = higher value
Method in brief: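 Yeast wt1 strain exposed to compounds; growth inhibition measured relative to vehicle-treated controls.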

[3] = NCI Yeast Anticancer Drug Screen. Data for the rad50EPP+ strain (AID 151);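 further: 0% = growth of vehicle-treated control cultures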; conditions: S. cerevisiae rad50 mutant strain, stronger effect = higher value
Method in brief: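 rad50EPP+ yeast treated with test compounds. Readout: growth vs vehicle control.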

[4] = NCI Yeast Anticancer Drug Screen. Data for the mgt1 strain (AID 153); conditions: S. cerevisiae mgt1 mutant growth inhibition, stronger effect = higher value
Method in brief: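 Growth inhibition relative to vehicle controls was scored for the mgt1 yeast strain after compound exposure.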

[5] = NCI Yeast Anticancer Drug Screen. Data for the rad50 strain (AID 155);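 further: 0% = growth of vehicle-only cultures of the same strain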; conditions: S. cerevisiae rad50 strain growth inhibition, stronger effect = higher value
Method in brief: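 Yeast carrying a defined DNA repair defect were exposed to test compounds, and growth was compared with vehicle-treated controls to give percent inhibition.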

[6] = NCI Yeast Anticancer Drug Screen. Data for the mec2-1 strain (AID 157); conditions: S. cerevisiae mec2-1 strain, stronger effect = higher value
Method in brief: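 Growth inhibition is read against vehicle-treated controls after compound exposure of the mec2-1 yeast strain, which is defective in DNA damage repair or cell cycle control.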

[7] = NCI Yeast Anticancer Drug Screen. Data for the rad14 strain (AID 159);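 further: 0% = growth of vehicle-treated control cultures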; conditions: S. cerevisiae rad14 strain growth inhibition, stronger effect = higher value
Method in brief: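 Yeast cells carrying a defined DNA-repair defect were exposed to compounds, and growth inhibition was calculated relative to vehicle-treated control cultures.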

[8] = NCI Yeast Anticancer Drug Screen. Data for the CLN2oe strain (AID 163);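 further: 0% = growth of vehicle-only control cultures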; conditions: S. cerevisiae CLN2oe strain, stronger effect = higher value
Method in brief: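 Compound-treated yeast; growth vs vehicle ctrl = % inhibition. Genetically altered strain (cell-cycle control).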

[9] = NCI Yeast Anticancer Drug Screen. Data for the bub3 strain (AID 167); conditions: S. cerevisiae bub3 mutant strain, stronger effect = higher value
Method in brief: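 Compounds were applied to a genetically altered yeast strain carrying a cell-cycle control defect. Growth inhibition was scored against vehicle-treated controls.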

[10] = NCI Yeast Anticancer Drug Screen. Data for the wt2 strain (AID 169);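 further: 0% = growth of vehicle-treated yeast cultures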; conditions: S. cerevisiae wt2 strain growth inhibition, stronger effect = higher value
Method in brief: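 Compound exposure of yeast; growth compared with vehicle controls; inhibition reported.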

[11] = NCI Yeast Anticancer Drug Screen. Data for the mlh1 strain (AID 171);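 further: 0% = growth of vehicle-treated control cultures of the same strain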; conditions: S. cerevisiae mlh1 strain growth inhibition, stronger effect = higher value
Method in brief: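 Compounds are applied to a genetically altered yeast strain, and its growth is compared with that of vehicle-treated cultures to give percent inhibition.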

[12] = NCI Yeast Anticancer Drug Screen. Data for the sgs1 strain (AID 173);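 further: 0% = growth of vehicle-only control cultures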; conditions: S. cerevisiae sgs1 mutant, stronger effect = higher value
Method in brief: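 Compounds applied to genetically altered yeast; growth compared with vehicle-treated cultures to give % inhibition.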

[13] = NCI Yeast Anticancer Drug Screen. Data for the mlh1 rad18 strain (AID 175); conditions: S. cerevisiae mlh1 rad18 strain growth inhibition, stronger effect = higher value
Method in brief: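 Cells of a genetically altered yeast strain, deficient in DNA damage repair, were treated with compound. Their growth was then compared with that of vehicle-treated cultures to give inhibition.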

[14] = NCI Yeast Anticancer Drug Screen. Data for the rad18 strain (AID 177); conditions: S. cerevisiae rad18 mutant growth inhibition, stronger effect = higher value
Method in brief: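 Compounds are applied to a repair-deficient yeast strain, and growth is compared with that of vehicle-treated cultures to give percent inhibition.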

[15] = at 5.0 µM (retest, dose inferred, filed as 0.5)
[16] = at 50.0 µM (retest, dose inferred, filed as 5.0)

Measured: growth inhibition

N#CC1=C(N)N(/N=C/c2ccccc2)C(c2ccccc2)C1(C#N)C#N (configuration not stated)
active: [1]; at 11.0 µM 78% | [1]; at 33.0 µM 90% | [1]; at 100.0 µM 84% | [4]; at 11.0 µM 84% | [4]; at 33.0 µM 96% | [4]; at 100.0 µM 95% | [5]; at 33.0 µM 90% | [5]; [16] 83% | [5]; at 100.0 µM 87% | [6]; at 11.0 µM 72% | [6]; at 33.0 µM 91% | [6]; [16] 87% | [6]; at 100.0 µM 87% | [7]; at 33.0 µM 89% | [7]; at 100.0 µM 90% | [8]; at 33.0 µM 88% | [8]; at 100.0 µM 93% | [9]; at 11.0 µM 77% | [9]; at 33.0 µM 93% | [9]; [16] 88% | [9]; at 100.0 µM 95% | [10]; at 11.0 µM 94% | [10]; at 33.0 µM 86% | [10]; at 100.0 µM 87% | [11]; at 11.0 µM 79% | [11]; at 33.0 µM 95% | [11]; at 100.0 µM 93% | [12]; at 11.0 µM 80% | [12]; at 33.0 µM 93% | [12]; at 100.0 µM 95% | [13]; [16] 89% | [14]; at 11.0 µM 81% | [14]; at 33.0 µM 89% | [14]; at 100.0 µM 89%
inactive: [1]; at 1.2 µM 15% | [1]; at 3.7 µM 41% | [2]; at 1.2 µM 12% | [2]; at 3.7 µM 12% | [2]; at 11.0 µM 10% | [2]; at 33.0 µM 55% | [2]; at 100.0 µM 58% | [3]; at 1.2 µM 20% | [3]; at 3.7 µM 14% | [3]; at 11.0 µM 8% | [3]; at 33.0 µM 23% | [3]; at 100.0 µM 5% | [4]; at 1.2 µM 8% | [4]; at 3.7 µM 33% | [5]; at 1.2 µM 5% | [5]; at 3.7 µM 17% | [5]; [15] 16% | [5]; at 11.0 µM 66% | [5]; at 50.0 µM 39.9% | [6]; at 1.2 µM 9% | [6]; at 3.7 µM 31% | [6]; [15] 4% | [6]; at 50.0 µM 58.5% | [7]; at 1.2 µM 4% | [7]; at 3.7 µM 19% | [7]; at 11.0 µM 45% | [8]; at 1.2 µM 25% | [8]; at 3.7 µM 40% | [8]; at 11.0 µM 64% | [9]; at 1.2 µM 9% | [9]; at 3.7 µM 21% | [9]; [15] 13% | [9]; at 50.0 µM 65.7% | [10]; at 1.2 µM -9% | [10]; at 3.7 µM 51% | [11]; at 1.2 µM 13% | [11]; at 3.7 µM 27% | [12]; at 1.2 µM 15% | [12]; at 3.7 µM 41% | [13]; [15] 14% | [13]; at 50.0 µM 63.5% | [14]; at 1.2 µM 3% | [14]; at 3.7 µM 22%
